Measured values from PubChem BioAssay (EPA / NIEHS).
“And” between values parts separate entries of the source, which are not always exact repeats. Identical values can stand only once. Inconclusive results are not listed. Some compounds were tested as several samples or in several runs, with calls that do not always agree. The source made the active and inactive calls. How the source made its calls: active means hit-call score of the fitted dose curve at least 0.9, where 1 is the maximum; inconclusive means response in the unintended direction; inactive means score below 0.9.

Test system: not listed separately
Experiment: TOX21_p53_BLA_p3_viability: Viability Assessment in the Tox21 HCT-116 p53 Agonism Beta-lactamase Assay, Phase 3 (AID 2283593);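 further: cells exposed to compound for 16 h before reading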
How it was run: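 Cellular ATP was quantified by CellTiter-Glo luminescence, read after 30 min at room temperature. Beforehand, HCT116 cells (4000/well) received compound 5 h post-seeding, 217-fold diluted from DMSO, then incubated 16 h at 37C.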

Structure (SMILES)	outcome	AC50
C=CC(N)=O	inactive	
CCOCCOC(C)=O	inactive	
Oc1ccc(C(c2ccc(O)cc2)(C(F)(F)F)C(F)(F)F)cc1	inactive	82.1 µM (active)
CCCCCCOC(=O)c1ccccc1C(=O)OCCCCCC	inactive	
O=S(=O)(O)C(F)(F)C(F)(F)C(F)(F)C(F)(F)F	inactive	
CCCCCCCCCC[N+](C)(C)CCCCCCCCCC		64 µM (active) and 27.4 µM (active)
CCC(=O)O[C@H]1CC[C@H]2[C@@H]3CCC4=CC(=O)CC[C@]4(C)[C@H]3CC[C@]12C	inactive	82 µM (active)
CC(C)(O)C(=O)Nc1ccc([N+](=O)[O-])c(C(F)(F)F)c1	inactive	
CO/C=C(/C(=O)OC)c1ccccc1COc1cccc(C(F)(F)F)n1	inactive	
CC(c1ccc(O)cc1)(c1ccc(O)cc1)c1ccc(O)cc1	inactive	
CN(C)CCO	inactive	
CC1=C2C[C@H]3[C@@H](CC=C4C[C@@H](O)CC[C@@]43C)[C@@H]2CC[C@]12O[C@@H]1C[C@H](C)CN[C@H]1[C@H]2C	inactive	
Cc1cc(O)ccc1Cl	inactive	
Nn1cnnc1	inactive	
O=C(O)C(F)(F)C(F)(F)C(F)(F)C(F)(F)C(F)(F)C(F)(F)C(F)(F)C(F)(F)F		56.9 µM (active)
O=C(NC(=O)c1c(F)cccc1F)Nc1cc(Cl)c(OC(F)(F)C(F)F)c(Cl)c1	inactive	
O=C(NC(=O)c1cc(F)c(F)cc1Cl)Nc1cc(F)ccc1N1CCC(C(=O)O)CC1	inactive	
CCCCCCCCCc1ccc(O)cc1	inactive	
Cc1cccc([N+](=O)[O-])c1	inactive	
CC(C)(c1ccccc1)c1ccc(O)cc1	inactive	
c1cc2ccc3cccc4ccc(c1)c2c34	inactive	
C[C@]12CCC(=O)C=C1CC[C@@H]1[C@@H]2CC[C@@]2(C)[C@H]1CC[C@]2(C)O	inactive	
Clc1ccc(C(Cl)(Cl)Cl)cc1	inactive	
CCCCCCCCOC(=O)c1ccccc1C(=O)OCCCCCCCC	inactive	
ClC(Cl)=C(c1ccc(Cl)cc1)c1ccc(Cl)cc1	inactive	58.4 µM (active)
Nc1ccc(-c2ccc(N)cc2)cc1	inactive	
O=S(=O)(O)C(F)(F)C(F)(F)C(F)(F)C(F)(F)C(F)(F)C(F)(F)F	inactive	
C[C@]12CCC(=O)C=C1CC[C@@H]1[C@@H]2CC[C@]2(C)C(=O)CC[C@@H]12	inactive	
CCOC(=O)C(O)(c1ccc(Cl)cc1)c1ccc(Cl)cc1	inactive	22 µM (active)

Biological target: Cellular tumor antigen p53 (Homo sapiens) (UniProt P04637)
Experiment: TOX21_p53_BLA_p3_ratio: Tox21 HCT-116 p53 Agonism Beta-lactamase Assay, Ratio, Phase 3 (AID 2283596)
How it was run: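 Cells were seeded at 4000/well, rested 5 h at 37C, then dosed with DMSO compound solutions (217-fold dilution) for 16 h. CCF4-AM substrate was loaded for 2 h at room temperature, and the 460/530 nm emission ratio was fitted for gain of signal versus DMSO.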

Chain of Cellular tumor antigen p53 (Homo sapiens) (P04637 whole entry, looked up): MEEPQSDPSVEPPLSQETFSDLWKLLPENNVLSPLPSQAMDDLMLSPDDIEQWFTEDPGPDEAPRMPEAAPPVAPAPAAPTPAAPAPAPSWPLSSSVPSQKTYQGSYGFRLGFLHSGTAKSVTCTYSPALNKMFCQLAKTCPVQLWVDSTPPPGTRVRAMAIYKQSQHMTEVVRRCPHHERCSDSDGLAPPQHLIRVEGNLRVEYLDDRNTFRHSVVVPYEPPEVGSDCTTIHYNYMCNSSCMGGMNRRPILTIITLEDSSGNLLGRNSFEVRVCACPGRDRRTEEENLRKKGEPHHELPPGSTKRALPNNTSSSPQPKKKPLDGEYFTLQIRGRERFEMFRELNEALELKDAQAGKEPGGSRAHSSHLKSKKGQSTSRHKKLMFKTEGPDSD

Structure (SMILES)	outcome	AC50
C=CC(N)=O	inactive	
CCOCCOC(C)=O	inactive	
Oc1ccc(C(c2ccc(O)cc2)(C(F)(F)F)C(F)(F)F)cc1	inactive	54.2 µM (active)
O=S(=O)(O)C(F)(F)C(F)(F)C(F)(F)C(F)(F)F	inactive	
CCCCCCCCCC[N+](C)(C)CCCCCCCCCC		74.3 µM (active) and 39.7 µM (active)
CCC(=O)O[C@H]1CC[C@H]2[C@@H]3CCC4=CC(=O)CC[C@]4(C)[C@H]3CC[C@]12C	inactive	
CC(C)(O)C(=O)Nc1ccc([N+](=O)[O-])c(C(F)(F)F)c1	inactive	
CO/C=C(/C(=O)OC)c1ccccc1COc1cccc(C(F)(F)F)n1		6.17 µM (active)
CC(c1ccc(O)cc1)(c1ccc(O)cc1)c1ccc(O)cc1		78.9 µM (active)
CN(C)CCO	inactive	
CC1=C2C[C@H]3[C@@H](CC=C4C[C@@H](O)CC[C@@]43C)[C@@H]2CC[C@]12O[C@@H]1C[C@H](C)CN[C@H]1[C@H]2C	inactive	
Cc1cc(O)ccc1Cl	inactive	
Nn1cnnc1	inactive	
O=C(O)C(F)(F)C(F)(F)C(F)(F)C(F)(F)C(F)(F)C(F)(F)C(F)(F)C(F)(F)F	inactive	
Cc1cccc(C)c1N	inactive	
O=C(NC(=O)c1c(F)cccc1F)Nc1cc(Cl)c(OC(F)(F)C(F)F)c(Cl)c1	inactive	
O=C(NC(=O)c1cc(F)c(F)cc1Cl)Nc1cc(F)ccc1N1CCC(C(=O)O)CC1	inactive	
O=C(O)C(F)(F)C(F)(F)C(F)(F)C(F)(F)C(F)(F)F	inactive	
Cc1cccc([N+](=O)[O-])c1	inactive	
CC(C)(c1ccccc1)c1ccc(O)cc1	inactive	
c1cc2ccc3cccc4ccc(c1)c2c34	inactive	
ClC1=C(Cl)[C@]2(Cl)[C@@H]3[C@@H]4C[C@@H]([C@H]5O[C@@H]45)[C@@H]3[C@@]1(Cl)C2(Cl)Cl	inactive	
C[C@]12CCC(=O)C=C1CC[C@@H]1[C@@H]2CC[C@@]2(C)[C@H]1CC[C@]2(C)O	inactive	
Clc1ccc(C(Cl)(Cl)Cl)cc1	inactive	
CCCCCCCCOC(=O)c1ccccc1C(=O)OCCCCCCCC	inactive	
ClC(Cl)=C(c1ccc(Cl)cc1)c1ccc(Cl)cc1	inactive	
Nc1ccc(-c2ccc(N)cc2)cc1	inactive	
O=S(=O)(O)C(F)(F)C(F)(F)C(F)(F)C(F)(F)C(F)(F)C(F)(F)F	inactive	
C[C@]12CCC(=O)C=C1CC[C@@H]1[C@@H]2CC[C@]2(C)C(=O)CC[C@@H]12	inactive	
CCOC(=O)C(O)(c1ccc(Cl)cc1)c1ccc(Cl)cc1		55.2 µM (active) and 50.6 µM (active)
